About 13,000 (27%) of roughly 48,000 compounds showed an effect of 50% or more. The list shows a part of the results.
system: Wolbachia pipientis; experiment: Anti-Wolbachia Cell-Based Screen; type: functional; set-up: scale not given: in the data most compounds retested in dose-response had high values; settings: 5 µM

SMILES	Percent Effect [%]
O=C(c1ccoc1)N1CCC2(CC1)C(=O)Nc1ccccc12	5.078
COc1ccc(CC(=O)N2CCN(C)c3ncccc3C2)cc1.O=C(O)C(F)(F)F	1.148
Cc1cc(NC(=O)CN2CCCC2c2noc(C3CC3)n2)no1 (configuration not stated)	3.572
O=C(C1CC1)N1CCC(Oc2ccccc2Cl)CC1	-14.42
O=C(CCN1C(=O)CCC1=O)Nc1cnn(-c2ccccc2Cl)c1	-6.016
CCOc1ccccc1C(CC(=O)Nc1ccccc1F)NC(C)=O (configuration not stated)	-7.406
CCCn1nc(C2CCNCC2)n(Cc2ccccc2)c1=O	-22.36
N#Cc1ccccc1OCCN1CCCCC1Cn1cncn1 (configuration not stated)	-1.923
COC(=O)N1CCCCC1C(=O)N1CCC(c2ccncc2)CC1 (configuration not stated)	-8.744
CN(CC(=O)NC(Cc1ccsc1)c1cccnc1)Cc1ccccn1.Cl (configuration not stated)	89.62
COc1cccc(Cl)c1C(C(=O)O)N(C)Cc1c(C)n[nH]c1C (configuration not stated)	-23.52
CN1C(=O)[C@H]2CC[C@@H]1CN(C(=O)c1csc(Cc3ccccc3)n1)C2	-11.33
Cc1cc(N(C)Cc2ccsc2)n2nc(C)c(C)c2n1	-6.917
CC(C)C(=O)NS(=O)(=O)CCc1ccccc1	-1.365
Cc1ccc(C(=O)N2CCC3(CCN(Cc4ccccn4)C3=O)C2)cn1 (configuration not stated)	76.19
CC(=O)N1CC[C@@H]2CN(Cc3ccncc3)S(=O)(=O)[C@@H]2CC1.O=C(O)C(F)(F)F	-10.18
O=C(C1CCCC1)N1CCC(C(O)c2ccc(F)cc2)CC1 (configuration not stated)	-1.378
Cc1cccc(S(=O)(=O)NC2CCN(CC(F)(F)F)C2)c1 (configuration not stated)	-3.118
Cc1cnc(-c2nc(C3CCN(Cc4ccccc4C)CC3)no2)cn1	126.9
COCc1cn(CC2CCN(Cc3c(C)[nH]c4ccccc34)CC2)nn1	121.8
CN(Cc1cccs1)C1CCC[C@@H]2CN(C(=O)c3cccn3C)C[C@H]12 (some centres not stated)	17.98
CCn1cncc1CN(Cc1ccc(OC)cc1OC)CC1CCCO1.O=C(O)CC(O)(CC(=O)O)C(=O)O (configuration not stated)	91.73
COCCC1(CO)CCCN(C(=O)c2ccc(C(C)C)[nH]c2=O)C1 (configuration not stated)	9.971

SMILES	Percent Effect [%]
COc1ccc(C2CCCN2C(=O)c2csc(NC(C)=O)n2)cc1 (configuration not stated)	-0.5039
CC(=O)NC(c1cc(F)ccc1F)C1CC1 (configuration not stated)	0.9467
COc1cccnc1NC(=O)COc1c(C)cccc1C	-5.049
COc1cc(OC)cc(N2CCC(NCc3occc3C)C2=O)c1 (configuration not stated)	-29.36
COc1ccc(C(=O)N2CCCC(NC(=O)C(C)C)C2)c(O)c1 (configuration not stated)	103.8
O=C(N[C@@H]1CN(c2ncccn2)[C@@H]2CCCO[C@@H]21)c1cscn1	-1.481
Cc1ccc(N2CCCN(C(=O)c3c(C)oc(C)c3C)CC2)nn1	8.16
Cc1cnc(C(=O)NCc2ccc3c(c2)CCCN3C)cn1	101.2
O=C(O)c1csc(S(=O)(=O)Nc2cccc(OCC(F)(F)F)c2)c1	12.1
CC(=O)N1CCN(C[C@H]2CC[C@@H](Cc3ccc4c(c3)OCO4)O2)CC1	6.248
CCn1nc(C)c(CCNC(=O)c2coc(CN3CCOCC3)c2)c1C	-5.303
Cc1cccc(-c2c[nH]c(C3CCCN3C(=O)C3CCOCC3)n2)c1 (configuration not stated)	16.55
COCCN1C=NC2(CCC(C(=O)Nc3ccc(C)cc3)CC2)C1=O (configuration not stated)	-4.018
O=C(CN(Cc1cccc(F)c1)CC1CCCO1)N1CCCC1 (configuration not stated)	12.97
COc1ccc(CN2CCC3(CC2)CC(c2cccnc2)CO3)cc1.O=C(O)C(F)(F)F.O=C(O)C(F)(F)F (configuration not stated)	103.1
O=C(O)C(F)(F)F.O=C(O)C(F)(F)F.c1ccc(CN2CCC3(CC2)CC(Oc2cccnc2)C3)nc1	-13.53
Cc1cc(CNC(=O)c2cn(CCC3CCCCN3)nn2)on1 (configuration not stated)	-16.72
CS(=O)(=O)NC[C@H]1Cn2c(-c3ccc(F)cc3)cnc2CO1	-20.98
CC(=O)N1CCC(NC(=O)Cc2csc(C(C)(C)C)n2)CC1	-8.702
CCN1C(=O)C[C@@H]2[C@@H]1CCN2S(=O)(=O)c1ccc(OC)cc1	1.644
CNC(=O)[C@@H]1C[C@@H](N)CN1Cc1ccc2cccc(OC)c2n1	-0.1513
O=C(O)C(F)(F)F.O=C(O)C(F)(F)F.O=C(O)C(F)(F)F.c1ccc(Cn2cc3c(n2)C(CNCC2CCOCC2)OCC3)nc1 (configuration not stated)	3.019
COCC(=O)NC[C@@]1(COc2cnccn2)C[C@@H](O)[C@@H](O)C1.Cl	-5.232

SMILES	Percent Effect [%]
CN(C)C(=O)COCc1cncc2c1CCN(Cc1ccccn1)C2.O=C(O)C(F)(F)F.O=C(O)C(F)(F)F	86.2
CNC(=O)c1cccc(CN2CCC(N(C)Cc3ncc(C)o3)C2)c1 (configuration not stated)	18.32
CC(C)N1CCC2(CC1)CC(c1cccnc1)C(=O)N2 (configuration not stated)	-11.82
OCCOCc1n[nH]c2c1CN(Cc1cccs1)C2	-8.945
CCNC(c1ccc(Br)cc1)c1cccnc1 (configuration not stated)	106.3
CN(C)[C@@H]1CO[C@H](CNC(=O)C2CCCC2)[C@H]1O	-8.236
CC(C)(C)N1CC(c2ncc(-c3ccc4c(c3)OCCO4)[nH]2)CC1=O (configuration not stated)	-4.995
Cc1cccc(C(C(=O)NCC2(Cn3nc(C)cc3C)CC2)N(C)C)c1 (configuration not stated)	-2.816
CS(=O)(=O)CCCC(=O)N1CCN(CC2CC2)c2ccccc21	-17.42
CC1=CCN(C(=O)Nc2ccccc2N2CCOC2=O)CC1	8.909
COCCN1C[C@@H]2CN(Cc3ccoc3)CCC[C@]2(C(=O)O)C1.O=C(O)C(F)(F)F.O=C(O)C(F)(F)F	-3.751
CN1CCN(C(=O)CCc2ccccc2)Cc2cccnc21.O=C(O)C(F)(F)F	-4.699
CC(C)Cn1ccnc1CNC(=O)NC(C)(C)c1nccs1	4.874
CC(C)n1c2ccccc2c2c1cc(C(=O)N(C)C)n2S(C)(=O)=O	91.91
Cn1nc(-c2ccccc2NC(=O)c2cncc(Br)c2)ccc1=O	-4.851
Cc1ccc(NC2CCN(C(=O)c3cc[nH]n3)CC2)nn1	-5.889
Cc1nn(C)c(C)c1OCC(=O)N1CCCCC1	-9.266
CN(C)S(=O)(=O)c1ccc(F)c(NC(=O)COCC2CC2)c1	-1.216
Cc1nc(-c2ccccc2)sc1C(=O)NCCNc1ncccn1	2.127
CC(C)c1nc2c(n1C)CCN(CC(=O)Nc1ccnn1C(C)C)C2	120.4
CNc1cccc(C2CCCN(C(=O)c3coc(C)n3)C2)n1 (configuration not stated)	115.1
